# Results filed as inconclusive are left out. Active and inactive are the calls of the source. How the source made its calls: active means hit-call score of the fitted dose curve at least 0.9, where 1 is the maximum; inconclusive means response in the unintended direction; inactive means score below 0.9.
# Target: human MAP Kinase-Activated Protein Kinase 5 (MAPKAPK5), MAPKAPK5 (gene 8550) (UniProt Q8IW41)
# Experiment: NVS_ENZ_hMAPKAPK5: NovaScreen (NVS) Enzymatic Assay for human MAP Kinase-Activated Protein Kinase 5 (MAPKAPK5)
# Procedure: NVS_ENZ_hMAPKAPK5 is a biochemical, single-readout assay that uses extracted gene-proteins in a cell-free assay. Measurements were taken 1 hour after chemical dosing in a 384-well plate.NVS_ENZ_hMAPKAPK5 is one of one assay component(s) measured or calculated from the NVS_ENZ_hMAPKAPK5 assay. It is designed to make measurements of enzyme activity, a form of enzyme reporter, as detected with fluorescence intensity signals by Fluorescence and electrophoretic mobility shift technology.Data from the assay component NVS_ENZ_hMAPKAPK5 was analyzed into 1 assay endpoint. This assay endpoint, NVS_ENZ_hMAPKAPK5, was analyzed in the positive analysis fitting direction relative to DMSO as the negative control and baseline of activity. Using a type of enzyme reporter, loss-of-signal activity can be used to understand changes in the enzymatic activity as they relate to the gene MAPKAPK5. Furthermore, this assay endpoint can be referred to as a primary readout, because this assay […]. To generalize the intended target to other relatable targets, this assay endpoint is annotated to the kinase intended target family, where the subfamily is serine/threonine kinase.
# Binding assays used specific radioligands (tritiated, iodinated) with non-radioactive competitive displacement ligands in agonist or antagonist protocols (as indicated) and various reference compounds and inhibitors to titrate specific binding to receptors and transporters. Most enzyme assays (CYPs, kinases, phosphatases, proteases, HDACs) used recombinant protein and specific substrates (fluorescence mostly, some colorimetric and radioactive) and inhibitors, followed by a biochemical separation of substrate and product. All assays for the biochemical HTS were initially run in duplicate at a single concentration (10 uM for CYP450 assays and 25 uM for all others). Assay-chemical combinations meeting a pre-defined threshold (e.g., 30% inhibition and other criteria defined below) were then run in singleton concentration-response format with maximum concentration of 20 uM for CYPs and 50 uM for all others. Each assay was run with positive and negative controls, and concurrent controls on every plate. The follow-up (secondary) screen tested active chemical-pairs in concentration series, as well as a few additional assays not tested in the primary screen, some selected negative inactives, and several cases re-run in the concentration series for confirmatory purposes.
# Sequence of human MAP Kinase-Activated Protein Kinase 5 (MAPKAPK5), MAPKAPK5 (gene 8550) (Q8IW41 whole entry, looked up): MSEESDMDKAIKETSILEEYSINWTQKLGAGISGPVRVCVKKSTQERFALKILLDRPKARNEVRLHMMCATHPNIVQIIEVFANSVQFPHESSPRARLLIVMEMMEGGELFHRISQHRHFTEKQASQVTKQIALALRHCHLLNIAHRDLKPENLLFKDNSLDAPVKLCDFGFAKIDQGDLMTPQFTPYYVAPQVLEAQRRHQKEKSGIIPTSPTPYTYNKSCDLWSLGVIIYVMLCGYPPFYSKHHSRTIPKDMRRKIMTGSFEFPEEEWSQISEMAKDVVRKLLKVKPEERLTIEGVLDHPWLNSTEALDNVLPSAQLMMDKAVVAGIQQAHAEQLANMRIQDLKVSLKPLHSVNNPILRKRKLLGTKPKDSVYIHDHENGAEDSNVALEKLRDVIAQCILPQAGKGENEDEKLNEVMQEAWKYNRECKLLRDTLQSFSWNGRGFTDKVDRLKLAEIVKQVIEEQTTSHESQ
Compound,outcome,AC50
N#Cc1c(Cl)c(Cl)c(Cl)c(C#N)c1Cl,inactive,
O=S(=O)(O)C(F)(F)C(F)(F)C(F)(F)C(F)(F)C(F)(F)C(F)(F)C(F)(F)C(F)(F)F,,44.1 µM (active)
S=C1NCCN1,inactive,
CCCC(=NOCC)C1=C(O)CC(CC(C)SCC)CC1=O (stereo not drawn),inactive,
C=C(C)CN(CC)c1c([N+](=O)[O-])cc(C(F)(F)F)cc1[N+](=O)[O-],inactive,
O=C(O)C(F)(F)C(F)(F)C(F)(F)C(F)(F)C(F)(F)C(F)(F)C(F)(F)F,inactive,
CNC(=S)S,inactive,
CN(C)[C@@H]1C(=O)C(C(N)=O)=C(O)[C@@]2(O)C(=O)C3=C(O)c4c(O)cccc4[C@@](C)(O)[C@H]3[C@H](O)[C@@H]12,,24.2 µM (active)

# — PubChem BioAssay AID2283176 (EPA ToxCast)
